GLP-1R agonist: activates the human GLP-1 receptor; P43220; HEK293 GLP-1R CRE-luciferase, luminescence, 4-6 h; cells express a hypersensitive GLP-1R form; Potency, µM (titrated, usually from 45.6 µM), inactives show top-dose activation, most hits filed as activators; hit rate 0.007% among 380,000; AID 624172; further: % of control where 0% means no effect
Target sequence (P43220 whole entry, looked up): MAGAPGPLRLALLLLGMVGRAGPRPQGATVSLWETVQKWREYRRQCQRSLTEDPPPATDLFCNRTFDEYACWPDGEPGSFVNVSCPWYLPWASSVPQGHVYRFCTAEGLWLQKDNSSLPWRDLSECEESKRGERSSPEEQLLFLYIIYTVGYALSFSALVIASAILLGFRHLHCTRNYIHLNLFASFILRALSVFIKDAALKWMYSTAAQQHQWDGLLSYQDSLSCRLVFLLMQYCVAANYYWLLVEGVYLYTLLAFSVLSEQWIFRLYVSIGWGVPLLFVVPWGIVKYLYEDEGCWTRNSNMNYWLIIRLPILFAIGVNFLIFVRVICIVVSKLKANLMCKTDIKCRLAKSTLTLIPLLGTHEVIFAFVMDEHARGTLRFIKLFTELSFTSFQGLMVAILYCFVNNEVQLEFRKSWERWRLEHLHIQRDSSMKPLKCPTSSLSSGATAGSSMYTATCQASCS
ATXN2 expr inh: ATXN2 expression inhibition; Potency, µM (series often up to 57 µM), inactives show top-dose activity change, negative = inhibition, hits mostly inhibitors; HEK-293 ATXN2-luciferase reporter, luminescence, 24 h; hit rate 0.72% among 360,000; AID 1745845; further: on the % scale 0 is the no-effect control and ±100 the full control effect; nearly all actives have a fitted effect of over 55% in size
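ATXN2-luciferase reporter cells (luciferase flanked by upstream and downstream ATXN2 gene portions) were treated 24 h at 37 °C with compounds at up to 57 uM. SteadyGlo luminescence gave expression; GF-AFC fluorescence gave viability.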
HepG2 tox-1: counter-screen for TGF-b inhibitors: cytotoxicity in HepG2 cells | Potency, µM (highest dose often 46.1 µM), for the others: at the top dose activity change, negative = cytotoxicity, most hits filed as cytotoxic | hit rate 0.76% among 410,000 | HepG2 CAGA-GFP viability, ATP luminescence, 18 h
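CellTiter-Glo luminescence gave cytotoxicity after 18 hours at 37 degrees C. The cells were HepG2 CAGA-GFP in 1% FBS DMEM, stimulated with 500 pg/mL TGF-beta after compound addition. %Activity was normalised to no-cell wells (complete cell-killing) and DMSO (no toxicity), and curves were fitted and classified.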
TGFb inhibitor: inhibitors of TGF-b signaling; HepG2 CAGA-GFP TGF-b/SMAD3 reporter, GFP fluorescence, 18 h; TGF-beta stimulated, 500 pg/mL final; Potency, µM (series often up to 46.1 µM), for inactives: at the highest dose activity, negative = inhibition, hits mostly inhibitors; hit rate 1.2% among 410,000; AID 588855; further: on the % scale 0 is the no-effect control and ±100 the full control effect; nearly all actives have a fitted effect of over 65% in size
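Using HEPG2 CAGA-GFP reporter cells at 1000 cells/well, we pinned test compounds, stimulated with recombinant TGF-beta (500 pg/mL final) and measured total well GFP after 18 h.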
GLP-1R inv ag: inverse agonists of human GLP-1 receptor | P43220 | hit rate 1.6% among 410,000 | HEK293 GLP-1R CRE-luciferase, luminescence, 24 h; GLP-1R form is constitutively active | Potency, µM (titrated, usually from 38.3 µM), for the others: top-dose activity change, negative = inhibition, most hits filed as inhibitors; further: on the % scale 0 is the no-effect control and ±100 the full control effect; nearly all actives have a fitted effect of over 55% in size
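Constitutively active GLP-1R drives a cAMP-responsive luciferase in stably transfected HEK293 cells; test compounds are added after overnight (12 h) attachment and left 24 hr, and signal loss in luminescence marks inhibition.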
ATXN viability: cell viability loss in ATXN counter-screen. S2 cells (HEK-293 line with an ATXN2-luciferase reporter) viability, CellTiter-Fluor protease fluorescence, 24 h. Potency, µM (highest dose often 56.7 µM), hits mostly cytotoxic. hit rate 0.49% among 400,000; further: nearly all actives have a fitted effect of over 40% in size
TGFb confirm: TGF-b pathway inhibition, cherry-pick retest; shares compounds with TGFb inhibitor; HepG2 CAGA-GFP TGF-b reporter, GFP fluorescence, 18 h; cells stimulated with TGF-beta, 500 pg/mL; Potency, µM (series often up to 46.1 µM), for the others: at the top dose activity, negative = inhibition, most hits filed as inhibitors; hit rate 63% among 1,600; further: on the % scale 0 is the no-effect control and ±100 the full control effect; nearly all actives have a fitted effect of over 65% in size
HepG2 tox-2: toxic to HepG2 cells in TGF-b counterscreen; shares compounds with TGFb inhibitor; HepG2 CAGA-GFP viability, ATP luminescence, 18 h; cells stimulated with TGF-beta, 500 pg/mL; Potency, µM (top dose mostly 46.1 µM), without a hit: at the top dose activity, negative = cytotoxicity, actives largely listed as inhibitors; hit rate 27% among 1,600; AID 720535; further: on the % scale 0 is the no-effect control and ±100 the full control effect; nearly all actives have a fitted effect of over 70% in size
CCL64 TGFb inh: orthogonal confirmation of TGF-b inhibitors in CCL64 cells | hit rate 41% among 1,600 | AID 720536 | shares compounds with TGFb inhibitor | Potency, µM (series often up to 46.1 µM), without a hit: top-dose activity, negative = inhibition, hits mostly inhibitors | CCL64 CAGA-GFP reporter, TGF-b stimulated, GFP fluorescence, 18 h; further: nearly all actives have a fitted effect of over 65% in size
TGFb COP inh: blocks TGF-b signaling in HepG2 COP reporter. shares compounds with TGFb inhibitor. HepG2 COP-GFP TGF-b reporter, GFP fluorescence, 18 h; cells stimulated by added recombinant TGF-beta. Potency, µM (doses to about 46.1 µM), inactives show top-dose activity, negative = inhibition, most hits filed as inhibitors. hit rate 3% among 1,600. AID 720537; further: nearly all actives have a fitted effect of over 70% in size
An asterisk follows results filed as active; i = inactive; ? = inconclusive; . = no result shown. Shown are actives, neighbours in structure and some others; about 3.7% of the full set was active somewhere. The call rests on the fitted dose curve; in most records, active means well fitted curve in the direction sought with a large enough effect; inconclusive means small, poorly fitted or top-dose-only effect, or another doubt; inactive means no such curve, though single readings can be large; an effect the other way counts as inactive or inconclusive. Potency means the concentration at half of the fitted maximal effect.

SMILES | GLP-1R agonist | ATXN2 expr inh | HepG2 tox-1 | TGFb inhibitor | GLP-1R inv ag | ATXN viability | TGFb confirm | HepG2 tox-2 | CCL64 TGFb inh | TGFb COP inh
C[n+]1ccc(C(c2c[nH]c3ccccc23)c2cc[n+](C)c3ccccc23)c2ccccc21 | . | . | -76.6% | ? | . | . | . | . | . | .
NC(Cc1ccc(C(F)(F)F)cc1)c1csc(Nc2cnccn2)n1 (stereo not drawn) | -1.6% | ? | -67.9% | 7.08µM* | ? | ? | ? | ? | ? | 62.3%
Cc1ccc2nc(-c3ccco3)c(CC3CCCCC3)n2c1 | 7.2% | -35.7% | -32.1% | 10µM* | -5.9% | . | ? | ? | 20.6µM* | 16.3%
O=C(Nc1cccc([N+](=O)[O-])c1)c1cc2ccccc2cc1O | -3.2% | ? | -39.2% | 3.98µM* | ? | ? | 6.51µM* | 4.11µM* | 4.61µM* | 61.5%
CNC(=O)c1ccc2cc(C3(O)CCn4cncc43)ccc2c1 (stereo not drawn) | . | 12.9% | . | . | . | . | . | . | . | .
CN(C)C(=O)c1cccc(-c2cnc3c(NC=O)cc(-c4ccccc4Cl)cn23)c1 | -0.7% | -23.8% | -16.8% | 12.6µM* | ? | 11.2µM* | 16.4µM* | -14.7% | ? | 33.8%
CCOc1ccc(-c2[nH]ncc2Oc2cccc(OC)c2)c(O)c1 | 9.1% | -33.5% | -47.0% | ? | ? | i | . | . | . | .
CCOc1ccc(S(=O)(=O)Nc2ccc3c(c2)CCCN3S(=O)(=O)c2ccc(C)cc2)cc1 | . | -28.0% | 6.3% | -13.1% | ? | ? | . | . | . | .
O=S1(=O)CCO[C@H]2CCCC[C@@H]2N1Cc1ccccc1 | . | . | -24.4% | -8.9% | . | . | . | . | . | .
O=C(Cn1ncc2c3ccccc3n(Cc3cccc(Cl)c3)c2c1=O)NC1CCCCCC1 | . | 6.8% | -18.6% | -16.0% | ? | i | . | . | . | .
CCOc1ccc(-c2cc(C(=O)NCCOC)[nH]n2)c(C)c1 | 6.8% | 13.7% | -8.6% | 18.0% | 3.0% | i | . | . | . | .

Bioassay records from PubChem BioAssay.
